Screening results (PubChem)
FEN1 inhibitor: qHTS Assay for the Inhibitors of Human Flap endonuclease 1 (FEN1) | P39748 | Recombinant FEN1 flap cleavage, fluorescence, 15 min | Potency, µM (top dose mostly 114 µM), hits mostly inhibitors | 390,000 compounds, 0.35% hits; also: nearly all actives have a fitted effect of over 65% in size
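Concentration–response screening of FEN1 (10 nM): 15 min compound preincubation at room temperature, reaction started with 50 nM substrate and read at 0 and 15 min. Corrected, normalized data were fitted by a four-parameter Hill equation.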
WRN helicase inh: qHTS for Inhibitors of WRN Helicase; WRN helicase unwinding, fluorescent forked duplex, kinetic; Potency, µM (doses to about 114 µM), usual class: inhibitors; 360,000 compounds, 0.46% hits; AID 651768, 2012; also: nearly all actives have a fitted effect of over 55% in size
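WRN at 20 nM final preincubated with compound 15 min at room temperature; reaction started with 100 nM fluorophore/quencher forked duplex oligonucleotide and 2 mM ATP final. Unwinding followed kinetically by red fluorescence (ex 525, em 598 nm).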
POLB inh: qHTS Assay for Inhibitors of DNA Polymerase Beta | P06746 | Pol beta primer extension/strand displacement, fluorescence kinetic | Potency, µM (highest dose often 114 µM), hits mostly inhibitors | 340,000 compounds, 1.3% hits
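Reaction started by 50 nM substrate onto compound-treated Pol beta (10 nM, 15 min preincubation, room temperature); plates read at 0 min and 10 min. Normalized concentration-effect data fitted by four-parameter Hill equation.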
Pol iota inh: qHTS for Inhibitors of Polymerase Iota; DNA polymerase iota (Homo sapiens), Q9UNA4; Pol iota fluorescent replication assay, 10 min; Potency, µM (series often up to 115 µM), actives largely listed as inhibitors; 390,000 compounds, 1% hits; AID 588590, 2011
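Fluorescent replication assay read twice, at 0 min and 10 min after adding 50 nM (final) substrate. Enzyme (10 nM) and compounds were first incubated 15 min at room temperature; enzyme-free buffer wells were negative controls.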
POLK inh: qHTS for Inhibitors of Polymerase Kappa. DNA polymerase kappa (Homo sapiens), Q9UBT6. purified Pol kappa, fluorescent DNA synthesis assay, 10 min. Potency, µM (titrated, usually from 107 µM), hits mostly inhibitors. 400,000 compounds, 0.53% hits. AID 588579, 2011
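10 nM Pol kappa was preincubated with compounds for 15 min at room temperature. Reaction started with 50 nM (final) substrate. Fluorescence read kinetically at 0 and 10 min.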
Pol eta inh: qHTS for Inhibitors of Polymerase Eta; recombinant Pol eta, fluorescent DNA replication assay; Potency, µM (highest dose often 114 µM), most hits filed as inhibitors; 390,000 compounds, 1.2% hits; AID 588591, 2011
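Pol eta at 10 nM preincubated with compounds 15 min at room temperature; reaction started with fluorescent substrate (50 nM final) and read kinetically at 0 and 10 min.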
A number is an active result; [ ] = remark or other dose. Most compounds without a hit are left out; they make up all but 2.4% or so of the library. Calls follow the shape of the dose curve; as a rule, active = well fitted curve in the direction sought with a large enough effect; inconclusive = small, poorly fitted or top-dose-only effect, or another doubt; inactive = no such curve, though single readings can be large; an effect the other way counts as inactive or inconclusive.

Screening COc1ccccc1-c1ccc(SCC(=O)NCCc2ccccc2)nn1 returned FEN1 inhibitor inactive, WRN helicase inh inactive, POLB inh inactive, Pol iota inh inactive, POLK inh inactive and Pol eta inh inactive.
Screening CN(CCCS(=O)(=O)[O-])c1ccc(/C=C/c2ccc3ccccc3[n+]2C)cc1 returned FEN1 inhibitor inactive, WRN helicase inh inactive, POLB inh inactive, Pol iota inh inconclusive, POLK inh inactive and Pol eta inh inactive.
For CCOc1cc2sc(N3CCC(C(=O)Nc4ccccc4Cl)CC3)nc2cc1Br the results were FEN1 inhibitor inactive, POLB inh inactive, Pol iota inh inactive, POLK inh inactive and Pol eta inh inactive.
For COc1ccc(CCCc2nnc(SCC(=O)Nc3cccc(F)c3C)o2)cc1 the results were FEN1 inhibitor inactive, POLB inh inactive, Pol iota inh inactive, POLK inh inactive and Pol eta inh inconclusive.
Cc1ccc(-c2nc3ccc(C(=O)O)cc3nc2-c2ccc(C)cc2)cc1 was read as FEN1 inhibitor inactive, WRN helicase inh inactive, POLB inh inactive, Pol iota inh inactive, POLK inh inactive and Pol eta inh inactive.
For CCOc1cc(/C=C2/C(=N)N3C(=NC2=O)SN=C3S(=O)(=O)CC)ccc1OC(=O)c1ccco1 the results were FEN1 inhibitor inactive, WRN helicase inh inactive, POLB inh inactive, Pol iota inh inconclusive, POLK inh inactive and Pol eta inh 79µM.
Screening O=C(COC(=O)c1cc(-c2ccco2)nc2ccccc12)NCc1ccc2c(c1)OCO2 returned FEN1 inhibitor inactive, WRN helicase inh inactive, POLB inh 28µM, Pol iota inh inactive, POLK inh inactive and Pol eta inh inconclusive.
Cc1ccc(-n2c(=O)c3ccc(C(=O)NCc4ccccc4Cl)cc3n(Cc3cccc(F)c3)c2=O)cc1 was read as FEN1 inhibitor inactive, POLB inh inactive, Pol iota inh inactive, POLK inh inactive and Pol eta inh inactive.
C=CC(=O)O was read as POLK inh inactive.
`CCN1C(=O)CS/C1=N\S(=O)(=O)c1ccc(Cl)cc1` gave FEN1 inhibitor inactive, WRN helicase inh inactive, POLB inh inactive, Pol iota inh inactive, POLK inh inactive and Pol eta inh inactive.
`CCN(CCCN(C)C)c1ccc(/C=C/c2ccnc3ccccc23)cc1` gave FEN1 inhibitor 50µM, Pol iota inh inconclusive and POLK inh inconclusive.
O=C(COC(=O)C1(c2ccc(F)cc2)CCCC1)NCc1ccco1 was read as FEN1 inhibitor inactive, WRN helicase inh inactive, POLB inh 39.8µM, Pol iota inh inactive, POLK inh inactive and Pol eta inh inactive.
O=S(=O)(Nc1ccccc1)c1cccc2nsnc12 was read as FEN1 inhibitor inactive, WRN helicase inh inactive[11.6 µM], POLB inh inactive, Pol iota inh 56µM, POLK inh inconclusive and Pol eta inh inconclusive.
O=c1cc(CN2CCN(c3ccccc3O)CC2)nc2sccn12 was read as FEN1 inhibitor inactive, WRN helicase inh inactive, POLB inh inconclusive, Pol iota inh 44.7µM, POLK inh inactive and Pol eta inh 20µM.
`Oc1ccc(N=Cc2ccc(O)c(O)c2)cc1` gave FEN1 inhibitor inconclusive, WRN helicase inh 32µM, POLB inh inconclusive, Pol iota inh 13µM, POLK inh 45µM and Pol eta inh 3.2µM.
O=C(CSc1nnc(SCc2cccc3ccccc23)s1)N=Nc1c(O)[nH]c2ccccc12 was read as POLB inh 12.6µM.
O=C1[C@H](Cc2ccccc2)NC/C=C\C[C@H](c2ccc(Cl)cc2)N1Cc1ccc(Cl)cc1 was read as FEN1 inhibitor inconclusive, Pol iota inh inactive and POLK inh inactive.
`CC(=O)N1CCN(c2ccc(NCc3ccc(C)s3)cc2)CC1` gave FEN1 inhibitor inconclusive, WRN helicase inh inactive, POLB inh inactive, Pol iota inh 50.1µM, POLK inh inactive and Pol eta inh inactive.
`COc1ccccc1COc1ccc2c(C)c(CCC(=O)O)c(=O)oc2c1C` gave FEN1 inhibitor inactive, WRN helicase inh inactive, POLB inh inactive, Pol iota inh inactive, POLK inh inactive and Pol eta inh inactive.
Clc1nc(Cl)nc(-c2cn(-c3ccccc3)c3ccccc23)n1 was read as FEN1 inhibitor inactive, WRN helicase inh inactive, POLB inh 20µM, Pol iota inh inactive, POLK inh inactive and Pol eta inh inactive.
`Cc1ccc(Cl)cc1N1CCN(C(=O)CSc2ccsc2[N+](=O)[O-])CC1` gave FEN1 inhibitor inactive, WRN helicase inh inactive, POLB inh 20µM, Pol iota inh inconclusive, POLK inh inactive and Pol eta inh 22.4µM.
Screening CS(=O)(=O)N1Cc2ccccc2CC1C(=O)OCC(=O)Nc1ccc2ccccc2c1 (stereo not given) returned FEN1 inhibitor inactive, WRN helicase inh inactive, POLB inh 3.16µM, Pol iota inh inconclusive, POLK inh inconclusive and Pol eta inh inconclusive.
O=C(Nc1cccc(-c2nc3cccnc3s2)c1)C1c2ccccc2Oc2ccccc21 was read as FEN1 inhibitor inactive, WRN helicase inh inactive[11.6 µM], POLB inh inactive, Pol iota inh inactive, POLK inh inactive and Pol eta inh 8.9µM.
`COc1ccc(C(C)=NNc2ccc([N+](=O)[O-])cc2S(=O)(=O)Nc2ccccc2C(=O)O)c(OC)c1` gave FEN1 inhibitor inactive, WRN helicase inh inactive[11.6 µM], Pol iota inh inactive, POLK inh inactive and Pol eta inh 44.7µM.
For CCCCCCCCCCCCCCCC[n+]1cccc2ccccc21 the results were FEN1 inhibitor 79µM, WRN helicase inh inconclusive, POLB inh inactive, Pol iota inh inconclusive, POLK inh inactive and Pol eta inh inactive.
For Cc1ccc(C(c2c(O)nc3n(c2=O)CCS3)c2c(O)nc3n(c2=O)CCS3)cc1 the results were FEN1 inhibitor inactive, WRN helicase inh inconclusive, POLB inh inactive, Pol iota inh inconclusive, POLK inh inactive and Pol eta inh inactive.
CC(/C=C1\SC(=S)N(NS(=O)(=O)c2ccccc2)C1=O)=C\c1ccccc1 was read as FEN1 inhibitor inactive, WRN helicase inh inactive[11.6 µM], POLB inh inactive, Pol iota inh inconclusive, POLK inh inactive and Pol eta inh 79µM.
For COc1cc(C2c3c(-c4ccccc4O)n[nH]c3C(=O)N2Cc2ccco2)ccc1OCC(C)C (stereo not given) the results were FEN1 inhibitor inactive, POLB inh inconclusive, Pol iota inh inactive, POLK inh inactive and Pol eta inh inactive.
